Laboratory results: the supplement of paper PMC10849652
Targets with a hit are over-represented here; the source holds about 8,800 in all. About 0.5% of all pairs of compound and target were hits. A number with no mark means an inactive call.

Experiments:
Test in all cases: log2 fold change, soluble protein after heating vs DMSO (PISA); higher = thermal stabilisation; K562 lysate, 10 uM; active = over 0.2 and 3.5 SD of the protein, either way, in both replicates (recomputed)
[1] = compound: CN1CC[C@H](c2c(O)cc(O)c3c(=O)cc(-c4ccccc4Cl)oc23)[C@H](O)C1 [alvocidib]
Procedure, shortened: (§1)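 A 30 min treatment with 10 μM compound was applied to crude K562 extract at 1 mg/mL protein in PBS pH 7.4 with 1 mM MgCl2. Heating for 3 min spanned 48°C-58°C, after which aliquots were pooled, adjusted to 0.5% NP-40 at 4°C and spun at 21,000xg for 90 min. TMTpro 16plex LC-MS/MS of the supernatant, with channel sums equalised, gave values recorded as log-two fold change in thermal stability against solvent controls, from duplicates.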

[2] = compound: CN1CCc2c(c3ccccc3n2Cc2ccc(C(=O)NO)cc2)C1 [Tubastatin A]
Procedure, shortened: as §1

[3] = compound: CNC(=O)C1=CC=CC=C1NC2=NC(=NC=C2Cl)NC3=C(C=C(C=C3)N4CCOCC4)OC
Procedure, shortened: as §1

[4] = compound: CNC(=O)c1ccc(Nc2ncc(C(F)(F)F)c(NCc3nccnc3N(C)S(C)(=O)=O)n2)cc1 [defactinib]
Procedure, shortened: as §1

[5] = compound: CNc1nc(-c2ccc3c(N)n[nH]c3c2)cc(N2C[C@@H](C(=O)NC3CCCCC3)CC[C@H]2C)n1
Procedure, shortened: as §1

[6] = compound: COC(=O)N[C@@H](C)CNc1nccc(-c2cn(C(C)C)nc2-c2cc(Cl)cc(NS(C)(=O)=O)c2F)n1 [encorafenib]
Procedure, shortened: as §1

[7] = compound: COC(=O)[C@H](CCSC)NC(=O)C1=C(C=C(C=C1)NC[C@H](CS)N)C2=CC=CC=C2
Procedure, shortened: as §1

[8] = compound: COc1cc(Nc2ncc3c(n2)-c2ccc(Cl)cc2C(c2c(F)cccc2OC)=NC3)ccc1C(=O)O [alisertib]
Procedure, shortened: as §1

[9] = compound: COc1cc2nc(-c3cc(F)ccc3O)nc(N[C@@H]3CNC[C@H]3C(C)(C)O)c2cc1OC
Procedure, shortened: as §1

[10] = compound: COc1cc2ncnc(Nc3ccc(F)c(Cl)c3)c2cc1OCCCN1CCOCC1 [gefitinib]
Procedure, shortened: as §1

[11] = compound: CS(=O)(=O)CCNCc1ccc(-c2ccc3ncnc(Nc4ccc(OCc5cccc(F)c5)c(Cl)c4)c3c2)o1 [lapatinib]
Procedure, shortened: as §1

[12] = compound: CS(=O)(=O)N1CCN(Cc2cc3nc(-c4cccc5[nH]ncc45)nc(N4CCOCC4)c3s2)CC1 [pictilisib]
Procedure, shortened: as §1

[13] = compound: C[C@@H](Oc1cc(-c2cnn(C3CCNCC3)c2)cnc1N)c1c(Cl)ccc(F)c1Cl [crizotinib]
Procedure, shortened: as §1

[14] = compound: C[C@H](C1=CC=C(C=C1)C(=O)NC2=C3C=CNC3=NC=C2)N
Procedure, shortened: as §1

[15] = compound: C[C@H](Nc1ncnc2nc[nH]c12)c1cc2cccc(Cl)c2c(=O)n1-c1ccccc1 [duvelisib]
Procedure, shortened: as §1

[16] = compound: Cc1cc(Nc2cc(CN3CCOCC3)c3nc(C)c(Cc4ccc(Cl)cc4F)n3n2)n[nH]1 [gandotinib]
Procedure, shortened: as §1

[17] = compound: Cc1cc(Nc2cc(N3CCN(C)CC3)nc(Sc3ccc(NC(=O)C4CC4)cc3)n2)n[nH]1 [tozasertib]
Procedure, shortened: as §1

[18] = compound: Cc1ccc(-n2nc(C(C)(C)C)cc2NC(=O)Nc2ccc(OCCN3CCOCC3)c3ccccc23)cc1 [doramapimod]
Procedure, shortened: as §1

[19] = compound: Cc1ccc(NC(=O)c2ccc(CN3CC[C@H](N(C)C)C3)c(C(F)(F)F)c2)cc1Nc1nccc(-c2cncnc2)n1 [bafetinib]
Procedure, shortened: as §1

[20] = compound: Cc1cccc(CC(=O)N2CCc3c2ccc(-c2cn(C)c4ncnc(N)c24)c3F)n1
Procedure, shortened: as §1

Sequence of UniProt Q14145 (Q14145 whole entry, looked up): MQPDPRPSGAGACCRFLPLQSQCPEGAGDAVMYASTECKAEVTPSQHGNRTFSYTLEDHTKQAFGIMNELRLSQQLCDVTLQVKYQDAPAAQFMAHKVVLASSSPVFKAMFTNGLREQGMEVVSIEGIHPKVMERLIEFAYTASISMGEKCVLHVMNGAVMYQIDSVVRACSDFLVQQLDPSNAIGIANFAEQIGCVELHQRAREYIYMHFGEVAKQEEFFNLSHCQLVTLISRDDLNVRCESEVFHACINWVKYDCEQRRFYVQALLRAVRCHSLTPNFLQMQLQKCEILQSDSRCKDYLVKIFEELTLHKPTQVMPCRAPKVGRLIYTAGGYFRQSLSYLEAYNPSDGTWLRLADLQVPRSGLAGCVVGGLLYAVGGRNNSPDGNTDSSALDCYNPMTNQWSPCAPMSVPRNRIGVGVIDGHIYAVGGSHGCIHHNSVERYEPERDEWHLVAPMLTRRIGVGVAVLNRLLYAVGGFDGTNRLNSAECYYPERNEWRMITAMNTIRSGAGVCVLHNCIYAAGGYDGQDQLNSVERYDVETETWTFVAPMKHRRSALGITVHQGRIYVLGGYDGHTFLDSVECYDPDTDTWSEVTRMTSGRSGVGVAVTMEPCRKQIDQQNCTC
Sequence of UniProt O15550 (O15550 whole entry, looked up): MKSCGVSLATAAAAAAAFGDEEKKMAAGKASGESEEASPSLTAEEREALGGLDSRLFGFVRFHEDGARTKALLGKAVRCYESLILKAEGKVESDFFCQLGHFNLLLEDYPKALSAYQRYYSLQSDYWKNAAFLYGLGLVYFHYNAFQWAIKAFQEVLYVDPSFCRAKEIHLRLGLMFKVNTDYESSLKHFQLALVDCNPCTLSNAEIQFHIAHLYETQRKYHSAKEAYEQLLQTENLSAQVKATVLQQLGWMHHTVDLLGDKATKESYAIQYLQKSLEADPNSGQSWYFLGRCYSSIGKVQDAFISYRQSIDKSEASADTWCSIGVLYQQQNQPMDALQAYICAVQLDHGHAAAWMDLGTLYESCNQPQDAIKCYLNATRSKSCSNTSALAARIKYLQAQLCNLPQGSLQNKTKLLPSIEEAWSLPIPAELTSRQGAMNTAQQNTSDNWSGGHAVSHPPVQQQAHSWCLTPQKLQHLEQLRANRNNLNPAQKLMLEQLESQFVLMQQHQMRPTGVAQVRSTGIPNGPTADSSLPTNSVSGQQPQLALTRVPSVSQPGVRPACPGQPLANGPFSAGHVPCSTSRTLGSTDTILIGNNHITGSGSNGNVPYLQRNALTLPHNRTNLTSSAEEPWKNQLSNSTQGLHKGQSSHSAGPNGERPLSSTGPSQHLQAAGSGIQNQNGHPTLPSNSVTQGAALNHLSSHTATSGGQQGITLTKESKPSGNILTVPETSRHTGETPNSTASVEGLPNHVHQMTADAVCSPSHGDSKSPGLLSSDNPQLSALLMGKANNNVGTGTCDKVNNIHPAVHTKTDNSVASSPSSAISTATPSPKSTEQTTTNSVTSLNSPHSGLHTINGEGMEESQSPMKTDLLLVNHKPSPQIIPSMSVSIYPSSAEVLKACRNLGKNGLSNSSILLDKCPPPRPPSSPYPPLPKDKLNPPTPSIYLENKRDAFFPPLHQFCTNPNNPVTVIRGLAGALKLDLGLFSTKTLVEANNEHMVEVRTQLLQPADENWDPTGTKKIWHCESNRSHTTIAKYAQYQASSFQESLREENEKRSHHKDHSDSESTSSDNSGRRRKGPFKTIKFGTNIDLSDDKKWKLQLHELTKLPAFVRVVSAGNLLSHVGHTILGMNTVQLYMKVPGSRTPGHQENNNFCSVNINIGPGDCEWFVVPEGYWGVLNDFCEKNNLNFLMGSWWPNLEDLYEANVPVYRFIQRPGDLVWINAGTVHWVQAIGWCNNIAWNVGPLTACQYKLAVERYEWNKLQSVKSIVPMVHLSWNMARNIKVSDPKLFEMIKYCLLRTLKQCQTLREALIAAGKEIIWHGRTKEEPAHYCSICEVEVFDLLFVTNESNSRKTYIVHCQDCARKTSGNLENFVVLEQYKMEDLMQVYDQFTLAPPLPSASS
Sequence of UniProt Q49A26 (Q49A26 whole entry, looked up): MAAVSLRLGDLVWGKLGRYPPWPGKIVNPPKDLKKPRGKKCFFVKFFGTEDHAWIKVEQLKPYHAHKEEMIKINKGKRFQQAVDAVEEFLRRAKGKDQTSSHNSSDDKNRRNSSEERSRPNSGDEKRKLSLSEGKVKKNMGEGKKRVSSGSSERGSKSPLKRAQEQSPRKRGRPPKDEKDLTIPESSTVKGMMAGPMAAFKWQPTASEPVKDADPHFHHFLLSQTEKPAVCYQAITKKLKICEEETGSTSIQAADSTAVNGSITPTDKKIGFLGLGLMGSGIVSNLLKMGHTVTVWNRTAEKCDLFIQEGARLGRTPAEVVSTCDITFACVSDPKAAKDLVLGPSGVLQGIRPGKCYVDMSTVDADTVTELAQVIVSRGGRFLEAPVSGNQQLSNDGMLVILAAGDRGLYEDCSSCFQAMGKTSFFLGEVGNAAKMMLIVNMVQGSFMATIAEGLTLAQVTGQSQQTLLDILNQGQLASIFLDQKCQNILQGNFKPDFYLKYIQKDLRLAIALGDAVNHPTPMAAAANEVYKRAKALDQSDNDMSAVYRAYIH
Sequence of UniProt P09429 (P09429 whole entry, looked up): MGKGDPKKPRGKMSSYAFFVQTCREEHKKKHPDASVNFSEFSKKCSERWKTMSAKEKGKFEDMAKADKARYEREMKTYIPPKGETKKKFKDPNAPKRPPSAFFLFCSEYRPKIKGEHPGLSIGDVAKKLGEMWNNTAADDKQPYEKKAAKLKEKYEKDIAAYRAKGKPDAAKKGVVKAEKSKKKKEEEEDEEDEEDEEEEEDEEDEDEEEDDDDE
Sequence of UniProt Q01628 (Q01628 whole entry, looked up): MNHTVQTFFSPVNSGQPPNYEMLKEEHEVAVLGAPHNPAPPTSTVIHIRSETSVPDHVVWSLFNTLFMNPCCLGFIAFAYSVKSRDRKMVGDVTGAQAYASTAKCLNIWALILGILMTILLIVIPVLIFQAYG
Sequence of UniProt Q13478 (Q13478 whole entry, looked up): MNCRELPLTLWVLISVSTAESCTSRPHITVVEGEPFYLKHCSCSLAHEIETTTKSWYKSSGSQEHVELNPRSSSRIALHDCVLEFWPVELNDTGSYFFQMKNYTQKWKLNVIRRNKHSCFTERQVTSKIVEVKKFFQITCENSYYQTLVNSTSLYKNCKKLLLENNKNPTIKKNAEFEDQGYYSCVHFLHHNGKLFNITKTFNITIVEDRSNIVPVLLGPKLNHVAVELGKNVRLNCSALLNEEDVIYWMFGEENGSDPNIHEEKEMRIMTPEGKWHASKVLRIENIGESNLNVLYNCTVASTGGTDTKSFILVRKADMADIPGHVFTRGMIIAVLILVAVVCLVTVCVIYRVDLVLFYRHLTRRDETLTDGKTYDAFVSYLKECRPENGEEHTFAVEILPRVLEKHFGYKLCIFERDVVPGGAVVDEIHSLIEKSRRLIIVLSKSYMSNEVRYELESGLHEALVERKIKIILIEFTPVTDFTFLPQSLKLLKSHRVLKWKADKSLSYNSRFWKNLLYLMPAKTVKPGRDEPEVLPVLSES
Sequence of UniProt Q14687 (Q14687 whole entry, looked up): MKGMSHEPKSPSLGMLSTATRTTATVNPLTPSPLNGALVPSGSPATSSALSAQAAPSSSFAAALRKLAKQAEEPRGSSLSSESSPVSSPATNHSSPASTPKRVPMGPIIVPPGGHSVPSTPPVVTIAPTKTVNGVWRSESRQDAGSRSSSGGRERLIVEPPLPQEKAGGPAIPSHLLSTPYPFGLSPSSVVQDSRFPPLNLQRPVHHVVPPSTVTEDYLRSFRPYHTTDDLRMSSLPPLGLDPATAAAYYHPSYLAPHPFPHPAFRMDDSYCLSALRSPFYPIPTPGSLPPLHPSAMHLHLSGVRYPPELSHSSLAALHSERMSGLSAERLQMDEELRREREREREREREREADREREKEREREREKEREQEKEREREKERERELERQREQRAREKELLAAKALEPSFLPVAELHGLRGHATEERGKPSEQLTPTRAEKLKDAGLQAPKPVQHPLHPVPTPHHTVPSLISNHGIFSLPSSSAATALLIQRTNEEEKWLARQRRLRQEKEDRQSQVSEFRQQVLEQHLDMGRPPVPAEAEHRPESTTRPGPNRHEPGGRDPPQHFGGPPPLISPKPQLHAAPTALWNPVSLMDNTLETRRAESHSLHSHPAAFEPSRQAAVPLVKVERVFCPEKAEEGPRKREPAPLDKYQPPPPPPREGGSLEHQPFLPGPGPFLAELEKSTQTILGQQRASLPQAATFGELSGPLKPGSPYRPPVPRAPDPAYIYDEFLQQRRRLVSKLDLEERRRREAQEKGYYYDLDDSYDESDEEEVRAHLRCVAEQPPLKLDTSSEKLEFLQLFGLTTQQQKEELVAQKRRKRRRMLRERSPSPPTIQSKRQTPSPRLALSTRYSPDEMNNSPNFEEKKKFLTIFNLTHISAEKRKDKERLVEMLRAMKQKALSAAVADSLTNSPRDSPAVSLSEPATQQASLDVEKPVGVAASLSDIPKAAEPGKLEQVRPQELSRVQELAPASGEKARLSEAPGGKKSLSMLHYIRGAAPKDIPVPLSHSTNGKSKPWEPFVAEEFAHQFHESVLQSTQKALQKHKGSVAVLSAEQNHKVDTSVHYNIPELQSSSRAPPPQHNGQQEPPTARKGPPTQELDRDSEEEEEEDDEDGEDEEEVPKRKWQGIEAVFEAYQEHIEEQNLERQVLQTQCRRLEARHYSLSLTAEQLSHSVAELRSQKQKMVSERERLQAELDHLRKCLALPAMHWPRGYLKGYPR
Sequence of UniProt Q99729 (Q99729 whole entry, looked up): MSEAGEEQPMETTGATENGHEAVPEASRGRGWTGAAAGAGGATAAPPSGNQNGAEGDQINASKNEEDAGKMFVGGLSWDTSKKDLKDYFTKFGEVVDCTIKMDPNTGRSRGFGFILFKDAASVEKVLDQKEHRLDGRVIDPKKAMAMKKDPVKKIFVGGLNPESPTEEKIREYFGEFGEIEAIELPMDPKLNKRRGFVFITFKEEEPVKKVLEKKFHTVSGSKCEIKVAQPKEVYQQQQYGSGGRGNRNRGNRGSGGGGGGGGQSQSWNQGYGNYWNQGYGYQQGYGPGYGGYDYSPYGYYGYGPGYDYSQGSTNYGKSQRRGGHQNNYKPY

Target	log2 fold change [1]	log2 fold change [2]	log2 fold change [3]	log2 fold change [4]	log2 fold change [5]	log2 fold change [6]	log2 fold change [7]	log2 fold change [8]	log2 fold change [9]	log2 fold change [10]	log2 fold change [11]	log2 fold change [12]	log2 fold change [13]	log2 fold change [14]	log2 fold change [15]	log2 fold change [16]	log2 fold change [17]	log2 fold change [18]	log2 fold change [19]	log2 fold change [20]
KDM6A (UniProt O15550)	-0.057	-0.057	0.041	-0.048	0.006	0.054	0.018	-0.025	-0.005	-0.011	0.033	0.046	0.003	-0.028	0.032	0.009	0.01	0.022	0.002	0.013
GSK3A (UniProt P49840)	0.53 (active)	-0.089	0.05	0.353	-0.042	0.161	-0.118	-0.03	-0.015	0.003	-0.026	0.207	0.069	-0.002	0.016	0.641 (active)	-0.017	0.002	0.008	-0.02
IL18R1 (UniProt Q13478)	-0.148	0.008	-0.106	-0.322	0.056	0.116	0.142	-0.098	-0.014	-0.039	-0.112	0.207	-0.076	-0.116	-0.049	0.092	0.063	-0.111	-0.031	0.045
HNRNPL (UniProt P14866)	0.035	-0.174	0.016	0.015	-0.02	0	0.073	-0.026	-0.007	-0.019	0.005	-0.02	-0.042	0.018	0.03	-0.081	-0.011	-0.018	0.004	-0.016
GSE1 (UniProt Q14687)	-0.032	-0.155	0.014	-0.006	-0.001	0.017	0.05	-0.017	0.027	0.013	0.006	-0.032	-0.014	-0.073	-0.015	0.011	0.008	-0.019	-0.006	0.051
HMGB1 (UniProt P09429)	0.126	0.059	0.01	0.074	0.046	-0.006	-0.09	-0.043	-0.025	-0.131	0.017	0.02	-0.024	0.304 (active)	0.028	-0.097	0.03	-0.014	0.079	-0.154
GIT1 (UniProt Q9Y2X7)	0.015	-0.04	0.022	0.023	-0.084	0.002	0.026	0.05	-0.011	-0.031	0.029	-0.007	-0.015	0.009	-0.08	-0.076	-0.002	-0.004	-0.047	-0.007
GLYR1 (UniProt Q49A26)	0.013	-0.007	-0.046	-0.084	-0.078	-0.001	0.074	-0.011	-0.046	-0.093	0.053	0.045	-0.058	0.019	-0.079	0.045	-0.044	0.11	-0.042	-0.04
IMMT (UniProt C9J406)	-0.027	-0.076	-0.162	0.075	0.008	-0.085	-0.166	-0.031	-0.073	-0.052	0.017	0.082	-0.116	-0.461 (active)	0.003	0.048	0.015	-0.034	0.03	0.168
GTF3C3 (UniProt Q9Y5Q9)	-0.018	-0.147	0.043	-0.007	0.04	-0.001	0.065	-0.006	0.02	-0.006	-0.043	-0.051	-0.093	-0.108	0.017	-0.037	0.009	0.012	-0.045	0.084
IFITM3 (UniProt Q01628)	-0.001	-0.329	0.01	0.118	0.042	0.043	-0.142	0.109	-0.137	0.291	-0.123	-0.067	-0.089	-0.103	-0.005	0.035	-0.153	-0.034	0.09	-0.022
HNRNPAB isoform 3 (UniProt Q99729)	-0.018	0.021	-0.018	0.017	0.043	-0.012	-0.016	-0.035	0	0.03	0.007	0.01	0.04	-0.068	-0.009	0.019	-0.02	-0.058	-0.002	0.033
KEAP1 (UniProt Q14145)	-0.024	-0.019	-0.008	0.014	0.017	0.043	-0.094	0.012	0.013	0.018	-0.005	-0.023	-0.007	0	0.026	0.019	-0.017	0.01	0	0.008
IMPDH2 (UniProt P12268)	0.026	-0.226 (active)	0.013	0.03	0.017	0.021	-0.501 (active)	0.029	-0.015	-0.023	0.027	0.043	-0.007	-0.011	-0.012	-0.04	-0.017	0.029	0.041	0.012
HARS (UniProt P12081)	0	0.001	-0.02	-0.02	-0.054	-0.03	0.254 (active)	0.003	0.015	0.007	0.008	0.01	-0.009	0.028	0.014	-0.052	0.006	0.003	0.015	-0.01
HDAC6 (UniProt Q9UBN7)	-0.006	0.11	-0.015	-0.003	-0.013	-0.017	0.06	0.013	0.001	-0.012	-0.019	-0.085	-0.039	0.014	0.065	-0.017	0.002	0.012	-0.069	-0.01
